# Bioassay records: PubChem, National Center for Advancing Translational Sciences (NCATS)
# Shown are actives, neighbours in structure and some others; about 12% of the full set was active somewhere.
# Sm TGR block = S. mansoni TGR enzyme inhibition | 360,000 tested, 3% active | purified TGR, DTNB reduction, TNB absorbance 405 nm | Potency, µM (titrated, usually from 114 µM), inactives show top-dose activity change, negative = inhibition, hits mostly inhibitors | Q962Y6 | AID 485364; also: % is scaled to controls: 0 for no effect and ±100 for the full control effect; nearly all actives have a fitted effect of over 60% in size
#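 Kinetic colorimetric format: TGR-catalysed, NADPH-driven DTNB reduction monitored via TNB absorbance. Enzyme dispensed at 20 nM; compound exposure 15 min at room temperature before reaction start.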
# SARS PLpro yeast = blocks SARS-CoV papain-like protease in a yeast assay; S. cerevisiae expressing SARS-CoV PLpro, growth rescue; 330,000 tested, 0.19% active; Potency, µM (titrated, usually from 32.9 µM), for the others: at the top dose activity, positive = growth rescue, most hits filed as activators; calls by dose curve; also: 0% is about no effect; nearly all actives have a fitted effect of over 55% in size
# Pf growth 48h = P. falciparum growth inhibition at 48 hours (one generation); 310,000 tested, 5.9% active; Potency, µM (titrated, usually from 28.7 µM), for inactives: at the top dose activity change, negative = inhibition, usual class: inhibitors; P. falciparum luciferase growth in erythrocytes, 48 h; also: % is scaled to controls: 0 for no effect and ±100 for the full control effect
#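 Compounds are pin-transferred into medium, infected erythrocytes (2% hematocrit, 0.1% parasitemia final) are added, and plates sit one parasite generation at 37 C in 5% CO2. Detection reagent is then added and luminescence measured.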
# Pf growth 96h = inhibits malaria parasite growth, 96 h; Potency, µM (titrated, usually from 28.7 µM), without a hit: at the highest dose activity change, negative = inhibition, most hits filed as inhibitors; 320,000 tested, 6.9% active; AID 504834; P. falciparum luciferase reporter growth, 96 h; also: % is scaled to controls: 0 for no effect and ±100 for the full control effect
#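 Plates of compound plus infected erythrocytes (2% hematocrit, 0.05% parasitemia final) incubate 96 hours, 37 C, 5% CO2. Detection reagent added; reduced luminescence from the parasites' luciferase reporter flags inhibition.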
# * marks the source's active call; other numbers are inactive results; ? = inconclusive; . = no result given; ! = not confirmed by another sample; [ ] = remark or other dose. Unless noted, calls follow the shape of the dose curve; as a rule, active = well fitted curve in the direction sought with a large enough effect; inconclusive = small, poorly fitted or top-dose-only effect, or another doubt; inactive = no such curve, though single readings can be large; an effect the other way counts as inactive or inconclusive. Potency is read from the fitted curve at half-maximal effect.
SMILES,Sm TGR block,SARS PLpro yeast,Pf growth 48h,Pf growth 96h
Cc1ccc(C(=O)NN(CCC(=O)NC(C)(C)C)C2=NS(=O)(=O)c3ccccc32)cc1,4.2%,11.1%,-8.8%,5.86µM*
O=C(CCCn1c(=O)c2sccc2n(Cc2c(F)cccc2Cl)c1=O)NCc1ccccc1,18.4%,.,.,.
Cc1c(Cl)cccc1-c1ccc(CNc2ccc3[nH]c(=O)[nH]c3c2)o1,-9.9%,.,.,.
Oc1ccc(C2C(c3ccccc3)=NN=C(c3ccccc3F)N2O)c(O)c1 (stereo not drawn),?,21.3%,-14.9%,?
CCCNS(=O)(=O)c1ccc(NC(=O)c2ccccn2)cc1,3.9%,-0.7%,76.9%,10.4µM*
CCS(=O)(=O)c1nc(S(=O)(=O)c2ccc(Cl)cc2)c(N2CCC(C(N)=O)CC2)s1,2.4%,-9.7%,-6.3%,2.6%
O=C1c2ccccc2C2(c3ccccc3)N1CCN2C(=O)C(Cl)(Cl)Cl (stereo not drawn),-4.5%,-6.1%,.,0.828µM*
CCn1c(=O)[nH]c2ccccc2c1=O,-18.3%,-8.6%,-7.1%,56.1%
CN(C)c1nc(C=C(C#N)C#N)c(Cl)n1-c1ccc(F)cc1,1.78µM*,-7.6%,?,?
Cc1ccc(-c2nn3c(C)nnc3c3ccccc23)cc1S(=O)(=O)NCC(C)O (stereo not drawn),2.3%,.,.,.
COCCCNc1nc2cc(OC)c(OC)cc2c2nc(-c3ccccc3)nn12,-9.9%,-0.8%,0.294µM*,-1.9%
CCN1C(=NCc2cc(OC)c(OC)c(OC)c2)N[C@@H](c2ccccc2)C(C(=O)OC)=C1C,0.0%,-5.2%,-22.7%,4.65µM*
C=CCNC(=O)COC(=O)C1CCN(S(=O)(=O)c2ccc3c(c2)OCCO3)CC1,-16.9%,1.2%,9.9%,-20.9%
CCOc1ccc(C2=NNC(c3cccs3)=Nc3ccc(OC)cc32)cc1OCC,1.3%,4.8%,11.7µM*,-14.5%
CC(CC(=O)N(C)C1CCCCC1)S(=O)(=O)c1ccc2c(c1)NC(=O)CO2 (stereo not drawn),0.4%,-5.5%,12.7%,7.38µM*
COc1cc2cc(CN(CCN3CCCC3)C(=O)Nc3ccc(F)cc3)c(=O)[nH]c2cc1OC,-1.6%,1.1%,9.28µM*,-9.6%
O=C(NC1CN2CCC1CC2)c1ccc(-c2ccc([N+](=O)[O-])cc2)o1 (stereo not drawn),?,-1.1%,1.65µM*,?
Cc1cccc(OCCCC(=O)Nc2ccc(S(=O)(=O)Nc3nccs3)cc2)c1C,2.3%,-1.4%,3.0%,3.7µM*
O=NCc1ccc([N+](=O)[O-])o1,.,.,?,13.5µM*
CCC(C)(C)n1nnnc1CN1CCC(c2nc3ccc(C)cc3[nH]2)CC1,-14.6%,-7.9%,.,33.7%
O=c1cc(-c2cccc([N+](=O)[O-])c2)[nH][nH]1,-2.0%,17.4%,-19.9%,-12.3%
CC(=O)c1ccc(S(=O)(=O)N2CCN(C(=O)c3ccc(-n4nc(C)c(Cl)c4C)cc3)CC2)cc1,-13.4%,4.2%,?,13.1µM*
COC(=O)c1cc(NCc2cccs2)ccc1N1CCOCC1,?,-2.0%,-5.6%,8.28µM*
CCCS(=O)(=O)c1nc(S(=O)(=O)c2ccc(C)cc2)c(N(C)Cc2ccccc2)s1,0.5%,.,.,.
C=CCOc1ccc(/C=C2\SC(N3CCCCC3)=NC2=O)cc1,0.7%,-6.9%,?,21.4%
SMILES,Sm TGR block,SARS PLpro yeast,Pf growth 48h,Pf growth 96h
COc1ccc(CCNS(=O)(=O)c2ccc3c(c2)NC(=O)CCS3)cc1OC,-3.1%,1.1%,?,?
O=S(=O)(c1ccc(Cl)cc1)c1snnc1-c1ccccc1,12.6µM*,-33.2%,.,?
COC(=O)CCC(NC(=O)c1cc(C)oc1C)C(=O)OC (stereo not drawn),24.6%,22.7%,12.1%,10.4µM*
COc1cc2c3nnc(-c4ccccc4)c-3cn(Cc3ccc(F)cc3)c2cc1OC,5.9%,-0.9%,-36.8%[1.15 µM],?
COc1ccc(-c2nc(C)c(CCNC(=O)c3cc(OC)c(OC)c(OC)c3)s2)cc1OC,3.7%,.,.,.
Cc1c(Cc2ccccc2)c(=O)oc2c(C)c(OCC(=O)NCC3CCC(C(=O)O)CC3)ccc12 (stereo not drawn),8.0%,5.1%,?,-23.5%
Cc1cc2nc(C3CCN(Cc4nnnn4Cc4ccccc4)CC3)[nH]c2cc1C,6.9%,3.4%,?,5.22µM*
C/C(CC(=O)Nc1ccc(N(C)C)cc1)=N\NC(=O)C(=O)NCc1ccccc1,-15.2%,-1.8%,24.5%,4.65µM*
CCCCCNCc1cccn1C,27.4%,-0.4%,-0.8%,.
Cc1cccc(C(=O)OC(C)CN2CCOCC2)c1 (stereo not drawn),8.1%,-3.6%,5.6%,9.28µM*
Cc1oncc1C(=O)Nc1ccc(C(F)(F)F)cc1,-1.1%,-3.0%,?,4.55µM*!
Cc1ccc(/C(N)=N/OC(=O)N2CCOCC2)cc1,19.1%,-8.5%,?,1.04µM*
CC(=O)c1cccc(NC(=O)C(C)OC(=O)c2cccc(-n3cnnn3)c2)c1 (stereo not drawn),-1.3%,3.4%,-5.6%,9.7%
COc1ccc(-n2nc(C#N)c(Cl)cc2=O)cc1,2.51µM*,-14.3%,360.1%,54.5%
CCCOc1ccc(N2C(=O)CC(N(CCOC34CC5CC(CC(C5)C3)C4)C(C)=O)C2=O)cc1 (stereo not drawn),7.6%,-1.6%,44.4%,5.22µM*
Oc1ccc2ccccc2c1/C=N/Nc1nnc(-c2ncc[nH]2)c2ccccc12,-3.7%,?,2.62µM*,.
COC(=O)C1=C(c2cccc(OCc3ccccc3)c2)C[C@@H]2CC[C@H]1N2C(=O)NC1CCN(Cc2ccccc2)CC1,-2.7%,-0.9%,13.1µM*,?
CC(C)CC(=O)Nc1nnc(S(=O)(=O)N2c3ccccc3CC2C)s1 (stereo not drawn),0.0%,1.6%,52.9%,9.28µM*
COC(=O)Nc1ccc(S(=O)(=O)Nc2cnc3ccccc3n2)cc1,5.8%,0.4%,46.4%,12.3%
O=C(Nc1ccccc1C(=O)N1CCCCC1)c1ccccc1C(F)(F)F,-22.4%,-4.1%,?,2.6%
O=C(O)C1CCN(C(=O)c2ccccc2Cl)CC1,-0.7%,20.7%,5.4%,.
Cc1nc2nc(NC(=O)CC(C)C)[nH]n2c(=O)c1Cc1ccccc1,1.9%,.,.,.
CC(=O)OCCNc1cc(SC(C)C)c2nonc2c1[N+](=O)[O-],-23.5%,2.2%,?,?
CCCCNC(=O)CCCn1c(=O)c2ccccc2n(Cc2ccc(Cl)cc2)c1=O,4.8%,.,.,.
CCC(=O)Nc1nnc(S(=O)(=O)N2c3ccccc3CC2C)s1 (stereo not drawn),-7.5%,0.9%,21.0%,45.2%
SMILES,Sm TGR block,SARS PLpro yeast,Pf growth 48h,Pf growth 96h
Cc1ccccc1OCC(=O)N(Cc1nc(-c2ccccc2)no1)C(C)C,6.9%,-3.2%,?,-7.7%
CN(C)S(=O)(=O)c1cccc(NC(=S)NCc2ccco2)c1,35.5µM*,2.5%,31.8%,-6.3%
Cc1cc2c(cc3c(SCc4ccc(Cl)cc4)nncn32)o1,-17.4%,.,.,.
O=C(CN1C(=O)COc2ccc(S(=O)(=O)N3CCCCC3)cc21)NCCc1ccc(Cl)cc1,-3.2%,.,.,.
Cn1c(SCC(=O)c2ccccc2)nnc1-c1cnccn1,-7.0%,-7.2%,105.7%,8.28µM*
CC(C)OC(=O)CSc1nnc(-c2cnccn2)n1C,-1.3%,-6.0%,3.7%,10.4µM*
